Source: PubChem BioAssay AID1159580 (chemical genetic matrix, 2015)
Out of some 5,500 compounds screened, about 2,000 (36%) were called active. Another 18% or so got no clear call; they are omitted. No stated cut-off is given here; in the data, active means normalized growth mostly below about 0.91 (no sharp cut-off); inconclusive means no clear call, values can overlap the other calls; inactive means mostly above about 0.92. The list shows a part of the results.

Experiment: chemical genetic growth profiling, strain panel (AID 1159580);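 further: tested at 20 µM; growth read once vehicle control cultures reached saturation at 30 °C; 1 = growth at the plate median or of vehicle wells; lower values mean less growth of the strain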
Details: S. cerevisiae deletion strains, growth OD
[1] = locus YAL040C, strain CLN3, active compounds read low
[2] = locus YCL061C, strain MRC1 (second series), active compounds read low
[3] = locus YDR150W, strain NUM1, active compounds read low
[4] = locus YDR363W, strain ESC2, active compounds read low
[5] = locus YER002W, strain NOP16, active compounds read low
[6] = locus YGR229C, strain SMI1, active compounds read low
[7] = locus YJR075W, strain HOC1, active compounds read low
[8] = locus YMR307W, strain GAS1, active compounds read low
[9] = locus YNL175C, strain NOP13, active compounds read low
[10] = locus YNL197C, strain WHI3, active compounds read low
[11] = locus YNL224C, strain SQS1, active compounds read low
[12] = locus YOR083W, strain WHI5 (second series), active compounds read low
[13] = locus YPL241C, strain CIN2, active compounds read low
[14] = locus YDL101C, strain DUN1, active compounds read low
[15] = locus YHR030C, strain SLT2, active compounds read low
[16] = locus YJL095W, strain BCK1, active compounds read low
[17] = locus YOR061W, strain CKA2, active compounds read low
[18] = locus YNL128W, strain TEP1, active compounds read low
[19] = locus YPL055C, strain LGE1, active compounds read low

Measured: normalized growth

Cc1cccc(C(=O)NCN2CCN(c3ccccc3C#N)CC2)c1
inactive: [1] 0.963 | [2] 0.978 | [3] 0.987 | [4] 0.975 | [5] 0.974 | [6] 0.942 | [7] 0.978 | [8] 1.01 | [9] 0.979 | [10] 0.976 | [11] 0.993 | [12] 0.982 | [13] 0.982

FC(F)(F)c1cccc(NC(=S)Nc2csc(C(F)(F)F)c2-c2ccccc2)c1
inactive: locus YAR019C, strain CDC15, active compounds read low 0.968 | locus YBL105C, strain PKC1, active compounds read low 0.998 | locus YBR135W, strain CKS1, active compounds read low 0.995 | locus YBR136W, strain MEC1, active compounds read low 0.97 | locus YBR160W, strain CDC28, active compounds read low 0.988 | locus YDL017W, strain CDC7, active compounds read low 0.998 | locus YDL028C, strain MPS1, active compounds read low 0.992 | [14] 0.983 | locus YDL108W, strain KIN28, active compounds read low 0.993 | locus YDL132W, strain cdc53, active compounds read low 0.98 | locus YDL214C, strain PRR2, active compounds read low 0.944 | locus YDR052C, strain DBF4, active compounds read low 0.987 | locus YDR054C, strain cdc34, active compounds read low 0.97 | locus YDR226W, strain ADK1, active compounds read low 0.988 | locus YDR477W, strain SNF1, active compounds read low 0.991 | locus YER123W, strain YCK3, active compounds read low 0.991 | locus YER133W, strain GLC7, active compounds read low 0.964 | locus YFL009W, strain cdc4, active compounds read low 0.977 | locus YFL029C, strain CAK1, active compounds read low 0.954 | locus YFR003C, strain YPI1, active compounds read low 0.997 | locus YFR019W, strain FAB1, active compounds read low 0.984 | locus YFR028C, strain CDC14, active compounds read low 0.976 | locus YGR040W, strain KSS1, active compounds read low 0.981 | locus YGR052W, strain FMP48, active compounds read low 1.03 | locus YGR092W, strain DBF2, active compounds read low 0.951 | locus YHR079C, strain IRE1, active compounds read low 0.958 | locus YHR082C, strain KSP1, active compounds read low 1 | locus YHR205W, strain SCH9, active compounds read low 0.973 | locus YIL147C, strain SLN1, active compounds read low 0.984 | [16] 0.959 | locus YJL128C, strain PBS2, active compounds read low 0.973 | locus YJL157C, strain FAR1, active compounds read low 0.964 | locus YJR016C, strain ILV3, active compounds read low 0.984 | locus YJR066W, strain TOR1 (second series), active compounds read low 0.934 | locus YJR066W, strain TOR1, active compounds read low 0.983 | locus YKL048C, strain ELM1, active compounds read low 0.997 | locus YKL067W, strain YNK1, active compounds read low 0.963 | locus YKL101W, strain HSL1, active compounds read low 0.952 | locus YKL193C, strain SDS22, active compounds read low 0.985 | locus YKL203C, strain TOR2, active compounds read low 1.03 | locus YLR113W, strain HOG1, active compounds read low 0.892 | locus YLR133W, strain CKI1, active compounds read low 0.96 | locus YLR403W, strain SFP1, active compounds read low 0.989 | locus YML070W, strain DAK1, active compounds read low 0.965 | locus YMR001C, strain CDC5, active compounds read low 0.993 | locus YMR205C, strain PFK2 (second series), active compounds read low 0.96 | locus YMR277W, strain FCP1, active compounds read low 0.987 | locus YNL006W, strain LST8, active compounds read low 0.988 | locus YNL020C, strain ARK1, active compounds read low 0.964 | locus YNL161W, strain CBK1, active compounds read low 0.988 | locus YNL183C, strain NPR1, active compounds read low 0.976 | locus YNL207W, strain RIO2, active compounds read low 0.973 | locus YNL222W, strain SSU72, active compounds read low 0.991 | locus YNL307C, strain MCK1 (second series), active compounds read low 0.938 | locus YOL078W, strain AVO1, active compounds read low 0.986 | locus YOL136C, strain PFK27, active compounds read low 0.953 | [17] 0.945 | locus YOR119C, strain RIO1, active compounds read low 0.978 | locus YOR231W, strain MKK1, active compounds read low 0.957 | locus YOR329C, strain SCD5, active compounds read low 0.991 | locus YPL031C, strain PHO85, active compounds read low 0.976 | locus YPL153C, strain RAD53, active compounds read low 0.976 | locus YPL204W, strain HRR25, active compounds read low 0.955 | locus YPL209C, strain IPL1, active compounds read low 0.997 | locus YPL256C, strain CLN2, active compounds read low 0.934 | locus YPR025C, strain CCL1, active compounds read low 0.992 | locus YPR106W, strain ISR1, active compounds read low 0.984 | locus YPR111W, strain DBF20, active compounds read low 0.981 | strain NNK1, active compounds read low 0.991 | strain TSCII, active compounds read low 0.968
active: [15] 0.848

CC(O)C(O)[C@H]1CNc2nc(N)[nH]c(=O)c2N1 (some centres undefined)
inactive: [1] 1.04 | [2] 1.01 | [3] 1.02 | [4] 1.01 | [5] 1 | [7] 1.04 | locus YMR263W, strain SAP30, active compounds read low 1.01 | [8] 0.995 | [18] 0.998 | [9] 0.999 | [10] 1.01 | [11] 1 | [12] 1.02 | [19] 1.04

CC1(C)C(=O)C=CC2(C)C3CCC4(C)C(c5ccoc5)CC5OC54C3C(O)CC12 (centres undefined)
inactive: locus YAL013W, strain DEP1, active compounds read low 0.975 | locus YBR021W, strain FUR4, active compounds read low 0.985 | locus YBR229C, strain ROT2, active compounds read low 0.995 | locus YCL029C, strain bik1, active compounds read low 1.01 | locus YDL035C, strain GPR1, active compounds read low 0.942 | locus YDL074C, strain BRE1, active compounds read low 0.862 | [14] 0.958 | locus YDL134C, strain PPH21, active compounds read low 0.945 | locus YDL185W, strain tfp1, active compounds read low 1.02 | locus YDL192W, strain arf1, active compounds read low 0.986 | locus YDR101C, strain arx1, active compounds read low 0.98 | locus YDR162C, strain NBP2, active compounds read low 0.882 | locus YDR318W, strain mcm21, active compounds read low 0.992 | locus YDR388W, active compounds read low 1.02 | locus YDR502C, strain sam2, active compounds read low 1.01 | locus YER110C, active compounds read low 1.03 | locus YER155C, strain BEM2, active compounds read low 0.988 | locus YER167W, strain BCK2, active compounds read low 0.961 | locus YGL078C, strain dbp3, active compounds read low 1.02 | locus YGL086W, strain mad1, active compounds read low 0.975 | locus YGL248W, strain PDE1, active compounds read low 0.958 | locus YGR135W, strain pre9, active compounds read low 0.984 | [6] 0.868 | locus YGR252W, strain gcn5, active compounds read low 0.981 | [15] 1 | locus YHR079C, strain IRE1 (second series), active compounds read low 1.02 | locus YHR094C, strain hxt1, active compounds read low 1.02 | locus YHR129C, strain ARP1, active compounds read low 0.977 | locus YHR200W, strain rpn10, active compounds read low 0.993 | locus YIL066C, strain RNR3, active compounds read low 0.926 | locus YIL073C, strain SPO22, active compounds read low 0.999 | locus YIL125W, strain kgd1, active compounds read low 0.999 | locus YIR030C, strain dcg1, active compounds read low 1.01 | [16] 0.884 | locus YJL134W, strain LCB3, active compounds read low 0.992 | locus YJL168C, strain set2, active compounds read low 1.01 | locus YJL187C, strain SWE1 (second series), active compounds read low 0.955 | [7] 0.981 | locus YKL009W, strain mrt4, active compounds read low 1.01 | locus YKL068W, active compounds read low 1.01 | locus YKL085W, strain MDH1 (second series), active compounds read low 1 | locus YKL085W, strain MDH1, active compounds read low 1 | locus YKR001C, strain vps1, active compounds read low 0.984 | locus YLR039C, strain RIC1, active compounds read low 0.785 | locus YLR058C, strain SHM2, active compounds read low 0.975 | locus YLR102C, strain apc9, active compounds read low 1.01 | locus YLR268W, strain sec22, active compounds read low 0.987 | locus YLR330W, strain CHS5, active compounds read low 0.965 | locus YLR371W, strain rom2, active compounds read low 1 | locus YLR418C, strain cdc73, active compounds read low 0.951 | locus YML016C, strain PPZ1, active compounds read low 0.993 | locus YML032C, strain rad52, active compounds read low 1 | locus YML124C, strain tub3, active compounds read low 1.01 | locus YMR078C, strain ctf18, active compounds read low 1 | locus YMR223W, strain ubp8, active compounds read low 0.993 | [8] 0.842 | locus YNL067W, strain RPL9B, active compounds read low 0.978 | [18] 0.972 | locus YNL153C, strain GIM3, active compounds read low 0.983 | locus YNL233W, strain BNI4, active compounds read low 0.938 | locus YNL250W, strain rad50, active compounds read low 1.02 | locus YNL271C, strain bni1, active compounds read low 1.01 | locus YNL298W, strain CLA4, active compounds read low 1.03 | locus YNL307C, strain MCK1, active compounds read low 1 | locus YNR052C, strain pop2, active compounds read low 0.995 | locus YOL006C, strain TOP1, active compounds read low 0.956 | locus YOL012C, strain htz1 1.23 | locus YOL147C, strain pex11, active compounds read low 1 | [17] 0.979 | locus YOR069W, strain VPS5, active compounds read low 0.989 | locus YOR136W, strain idh2, active compounds read low 1.02 | locus YOR144C, strain elg1, active compounds read low 1.01 | locus YOR184W, strain ser1, active compounds read low 0.886 | locus YOR316C, strain cot1, active compounds read low 1.02 | [19] 0.928 | [13] 0.995 | locus YPR119W, strain clb2, active compounds read low 1.02 | locus YPR141C, strain kar3, active compounds read low 1.01 | locus YPR163C, strain tif3, active compounds read low 1.02 | locus YPR167C, strain met16, active compounds read low 1 | strain wtn01, active compounds read low 0.993
